Measured values published in article PMC13494018.

B1: d4r4_design_ppi_34_dldesign_0_cycle1_af2pred (protein)
chain: AEELVKEAAKHIQEARSLINAAEQYVKLGKEKLEEAKEDLKKAEEHIEKAKELAKKAKEAGADEEDVKKLEEAIEKAKKKLEEVKKLI
B2: d4r3_design_ppi_300_dldesign_0_cycle1_af2pred (protein)
chain: SSAELTKEAKAKVEAAGAAADAAAAADPAAGAAAYTEAAQLALQESAKLDASKENKEAAEEMRKKGKEFAAKAKALRA
B3: d4r3_design_ppi_258_dldesign_0_cycle1_af2pred (protein)
chain: AAEEARKAKIQKMADRLLELSKKYGISLEDMKDMMSFSATDPADKAVGLALLDAGHAELAAAKAAEAARAEALAA
B4: d4r3_design_ppi_270_dldesign_0_cycle1_af2pred (protein)
chain: SAEEEKKKLLAIADEYAAKVKEAAADLEKAGAVLKEGITELVKLGAPNSVIAYLISKAVKAVGSKIMPYADEAIDEALKA
B5: d4r3_design_ppi_300_dldesign_0_cycle0_af2pred (protein)
chain: SAEELAKKAKEEVEKAEKEAEEAAAKDKKAGAAKYAEAAQLAYQKAGELDASKENKEEAEEMRERGRELAKKARELEA
B6: d4r4_design_ppi_87_dldesign_0_cycle0_af2pred (protein)
chain: AEENKAEGAKEAAEDAIEAALKKAEEDPEEGLKAAEKVKERVKKRAEEVEETEYGKKVGKEIKKKAEKALKEIEKKAKAAKAAK
B7: d4r3_design_ppi_464_dldesign_0_cycle1_af2pred (protein)
chain: SVSLEEQEARALARTYAEIAEKKIKEAPKDKELAEKIAKEVLEEAKKAAKDLPEYEEYTIELAEKRLKEILEKYAKKA
B8: d4r3_design_ppi_266_dldesign_0_cycle0_af2pred (protein)
chain: MEEKGNEVIERAKKKLEEGKKLAKEGELLKGYALAQSAEARAENAAEAAEKAGLEEVAKKAKEVAKEAKAAAEEIEKKRKEAEA
B9: d4r4_design_ppi_180_dldesign_0_cycle1_af2pred (protein)
chain: DDFEKALEELKKAGELLPEAAEIAEEAIKKATASKDLKEAAKILLEAAKKIAKIAKEAGNEEAAKAAAAAAQYARQLKAAA
B10: d4r4_design_ppi_123_dldesign_0_cycle0_af2pred (protein)
chain: SEAEKKTKEAAKLAYEAAKSNPEKGREYRKKAGELIATLSPEEAKKAAAEAQDAYAEGRAEKKLEELKKREEEK
B11: d4r3_design_ppi_402_dldesign_0_cycle1_af2pred (protein)
chain: EEEEKKKAEELKKFLEEQNKKRKEVAELAKKYPEVAPYAKAYAKAQNEAFEYYDVDKEKSAKALAEAEKYEAKINALLAKL
B12: d4r4_design_ppi_129_dldesign_0_cycle1_af2pred (protein)
chain: MEKVTEARDVALEAAGILELAGIKVPEYRKELSEKAKEAIREVAEAGREALEKGEEEYEKLEKVAEKVYKEAKKKAEEALKKKE
B13: d4r4_design_ppi_157_dldesign_0_cycle1_af2pred (protein)
chain: SKEEARKRGLESAEELKELVEEGIPVEAVGAIAASDVEWLMKYPYGEYAAEALIEALEKYNPVMGEKAREAYEEAKERKAK
B14: d4r3_design_ppi_308_dldesign_0_cycle1_af2pred (protein)
chain: MEAEKKAEKALEELKKAAKKLEELAKKGGSVEEAEELNEKVLELRSEAKFYASKADEEFGKKVKEEAKKALEKAREAYKKLKE
B15: d4r4_design_ppi_2_dldesign_0_cycle1_af2pred (protein)
chain: DEKAKKAAEEAKKVAKEGREKLKEAEKLMKEGKYKEAAKLAAEVAKKAKEKAEEAEKISKSVAPYALLLENVADAAKALAKEAKEKI
B16: d4r4_design_ppi_128_dldesign_0_cycle0_af2pred (protein)
chain: ESEKKYKELKEELEKAYKEAKKAILEASKLKPEEAKKKMEEILEEFKKKAYELISKALEQSADYGRELAKLAQEYYKELEELAKKLL
B17: d4r4_design_ppi_213_dldesign_0_cycle1_af2pred (protein)
chain: GALEEAKKLVEEAAKLAEEGKLEEAKEKLKKAMDLAAEHEDPEVVREIAREAKKIVELAEKKKKEKEEKEKKEK
B18: d4r4_design_ppi_128_dldesign_0_cycle1_af2pred (protein)
chain: SSAEQAAKLRAELDAAAAAAAAAIAAAAGLTPAAAAAASAATIAAYKATASALIDAAFELSSDYGRSIAKAAKEKLAALEAQAAALA
B19: d4r3_design_ppi_225_dldesign_0_cycle1_af2pred (protein)
chain: AADAALAAAAAEELAKARSLATEALLYAKKGKVEEAKKLLEEAEKALKKAEELAAAASPEVQARAKKAIEGVKKKIEEAKKAIKEK
B20: d4r4_design_ppi_102_dldesign_0_cycle1_af2pred (protein)
chain: EEEKVKKAAEKAIKLAKETAEKAYKAAKKVKDKEYKEKFKEITLLALEAKALARAGKALGNKELVEAAKKLAEEAKEKLEKLEKEAE
B21: d4r3_design_ppi_239_dldesign_0_cycle1_af2pred (protein)
chain: MEEAEKALKKAEELRAEAKRLGEIVSNPELGKKEAAKAGKKTPEEIEAWLKEVAAKAQELREEAAEYEAKAIRIK
B22: d4r4_design_ppi_225_dldesign_0_cycle0_af2pred (protein)
chain: AELRERAEAAERRFEAAKARLKEALEKGDKSRAYGEAFRLKHIAEVARRLAAEVRAAATTEEQRELAERLEELAREAEALAEEALKK
B23: d4r3_design_ppi_383_dldesign_0_cycle0_af2pred (protein)
chain: SSLASELNEKKAEERGLEYAKKRLDEKAKKALELAKQVPEVAAEVKKLVDEGKALLEKGDIGGAFAKMDEALKLAEKALAA
B24: d4r4_design_ppi_79_dldesign_0_cycle1_af2pred (protein)
chain: AGKAAYEKLKANMERREKKAEEAEKKDKKLGKFEAEKGIEFSKHAAEAAKKKAAEDPAYKEAAKYAKEAEEKFKKKLKELEK
B25: d4r4_design_ppi_2_dldesign_0_cycle0_af2pred (protein)
chain: DEKAKKMAEEARKAAEEGRKALKEARKLAKEGELEKAAKLAEETAKKAEEKAKEAEKLSKKVAPEALRLLGVADAAKTAAEEFKKKL
B26: d4r4_design_ppi_90_dldesign_0_cycle1_af2pred (protein)
chain: MTKEEAERMIKILKERLEKIKKAGKEKGEEMQKIAKELEEALKKAEEAFKKDPEKAGAYFQEARQIAAEGEFKEK
B27: d4r3_design_ppi_381_dldesign_0_cycle1_af2pred (protein)
chain: GSSDELEKKTETKAYRSLSTKKAKEYSKDKELVKKIEEEAKTYEGALKARKETEEIVKEVKKKEEEEKKKKE
B28: d4r4_design_ppi_225_dldesign_0_cycle1_af2pred (protein)
chain: DELREQAERAKKRFEEAEKKLKEALEKGDKKEAIKYAERLKHLAEVAEKLAEEVEAAATNPETKELAERLKELAKRAKKLAEEALKK
B29: d4r4_design_ppi_222_dldesign_0_cycle1_af2pred (protein)
chain: SLEKLKEYLENAEKERKKVLEAAKEARELAKKGEEEEAKKYLGNAVTDARLNLNEAAYDAGLDTSIGNKLAKEFGAEGEKIFK
B30: d4r4_design_ppi_44_dldesign_0_cycle1_af2pred (protein)
chain: AKAKEEGKKLAKEATEEAKKLLDKAKEEVKKGGTYEEVKKYVDKGKEAAKKYGAKAKELPETAADVAKVIQDFYEESNEALAEAKRL
B31: d4r4_design_ppi_58_dldesign_0_cycle0_af2pred (protein)
chain: EEELKKAKEEAEKAIKEAEEAAKKIEEGEAREGVKKIREIKKKLEEKGKESTPEAKKIYKEAAKKIAEIAHEGLEKRAEKKAK
B32: d4r4_design_ppi_227_dldesign_0_cycle1_af2pred (protein)
chain: GFKTKATAESGYERMKSIYEAFAKLGPKSPIYKEGAEKMKEYAEKLKELENSTEEEIEKLSKEGIEVGKKLKAEAEAK
B33: d4r4_design_ppi_229_dldesign_0_cycle0_af2pred (protein)
chain: EKEEKIKKAKELAEKAKELAKKLKEAGEKDLEKAKKLLKEAREAAKKAIELAKEAGDEELAKKASDEQAKAQEAYAEAKAK
B34: d4r3_design_ppi_239_dldesign_0_cycle0_af2pred (protein)
chain: EEKAKEAEKKSKEYREKARELAEDVRNPELGRERAREEGKKTEEEIEAWLAEKAKEAQELRQESAEYDAKAIILK
B35: d4r4_design_ppi_123_dldesign_0_cycle1_af2pred (protein)
chain: AAEAAKAAAAAALAKKAAQSSPEKARAYRKEAGALIAELSPAAAAAAAAAAQDAYADGVAEKVLSELEEKKKKE
B36: d4r4_design_ppi_34_dldesign_0_cycle0_af2pred (protein)
chain: VQKLIDEAAQEIQEARAHISGAEQYVLMGKEYLPEAKKDLEEAEKHIKKAKELTKKAKEAGADEEEIKKLEKAIEKAEARLEEVKKMM
B37: d4r4_design_ppi_105_dldesign_0_cycle1_af2pred (protein)
chain: MEEIKKEVEETTKKAKEKLKELEKEAEKAGVKEAVEVAKKGKEKVEKLAKKAEKAVKEGNKNYALAKIDAIKDTTEAAEKQVKKLIKA
B38: d4r4_design_ppi_58_dldesign_0_cycle1_af2pred (protein)
chain: MEELKKAEEEAKKAVEEAKKYAELIAEGKSEEGIEKIKKIAEELKKKGKETTPEAAKIYEKAVKEIAKIAHEGLEKRAEKEAK

The binders below were run against VTCN1, Q7Z7D3.
Sequence of VTCN1, Q7Z7D3 (Q7Z7D3 whole entry): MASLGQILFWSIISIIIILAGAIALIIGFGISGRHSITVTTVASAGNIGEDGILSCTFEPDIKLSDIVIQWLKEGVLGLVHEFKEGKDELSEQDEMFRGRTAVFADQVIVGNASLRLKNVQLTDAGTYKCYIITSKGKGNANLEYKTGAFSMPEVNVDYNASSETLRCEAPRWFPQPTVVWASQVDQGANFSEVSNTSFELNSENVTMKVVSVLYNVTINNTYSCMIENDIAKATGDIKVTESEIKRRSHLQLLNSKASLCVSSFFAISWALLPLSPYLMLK

Row | Binder | binding in a display sort
1 | B1 | not found (inactive)
2 | B2 | not found (inactive)
3 | B3 | not found (inactive)
4 | B4 | not found (inactive)
5 | B5 | not found (inactive)
6 | B6 | not found (inactive)
7 | B7 | not found (inactive)
8 | B8 | not found (inactive)
9 | B9 | not found (inactive)
10 | B10 | not found (inactive)
11 | B11 | not found (inactive)
12 | B12 | not found (inactive)
13 | B13 | not found (inactive)
14 | B14 | not found (inactive)
15 | B15 | not found (inactive)
16 | B16 | not found (inactive)
17 | B17 | not found (inactive)
18 | B18 | not found (inactive)
19 | B19 | not found (inactive)

Row | Binder | binding in a display sort
20 | B20 | not found (inactive)
21 | B21 | not found (inactive)
22 | B22 | not found (inactive)
23 | B23 | not found (inactive)
24 | B24 | not found (inactive)
25 | B25 | not found (inactive)
26 | B26 | not found (inactive)
27 | B27 | not found (inactive)
28 | B28 | not found (inactive)
29 | B29 | not found (inactive)
30 | B30 | not found (inactive)
31 | B31 | not found (inactive)
32 | B32 | not found (inactive)
33 | B33 | not found (inactive)
34 | B34 | not found (inactive)
35 | B35 | not found (inactive)
36 | B36 | not found (inactive)
37 | B37 | not found (inactive)
38 | B38 | not found (inactive)
